The values below come from ChEMBL document CHEMBL3988442, “University of Dundee, Small-Polar-MMV Screening Library” (2021).

Out of some 48,000 compounds screened, about 13,000 (27%) showed an effect of 50% or more. The list shows a part of the results.

This test concerns Wolbachia pipientis. The experiment in a line: Anti-Wolbachia Cell-Based Screen. Type of test: functional. Set-up: scale not given: in the data most compounds retested in dose-response had high values. The conditions noted are these: 5 µM.
On to `COc1ccc(C(=O)N2C[C@@H](CN3CCCC3)[C@@H](CO)C2)c(C)c1`, for which the “Percent Effect” value was found to be 5.26%. As for `O=C(O)C(F)(F)F.O=C(c1ccno1)N1CCO[C@@H]2CC(COCc3ccccn3)C[C@H]21` (some centres not stated), the “Percent Effect” value amounted to 99.5%. For `CC(C)NC(=O)CN1CCN(CC2CCOc3ccccc3C2)CC1` (configuration not stated) the value was -2.637%; for `Cc1ccc(C2(CN3CCN(c4ncccn4)CC3)CCNCC2)nc1`, -14.8%. The same measure for `Cc1nc(CC(C)C)cc(C(=O)N2C[C@@H](CN(C)C)[C@@H](CO)C2)n1`: -9.006%. Take `N#Cc1cccc(NC2CC(=O)N(CCCc3ccccc3)C2)n1` (configuration not stated): the “Percent Effect” value is on record as -4.151%. For `NC(=O)c1cc(C2CCCN(CCOCC(F)(F)F)C2)n[nH]1` (configuration not stated) the value was -1.839%; for `COc1cc(C(=O)N2CCC(c3n[nH]c(C4CC4)n3)CC2)ccc1C`, 15.65%; for `Cn1cc(CN2CCO[C@H]3CN(Cc4ccco4)C[C@H]32)cn1`, -13.96%. `O=c1ccc2c([nH]1)CCN(S(=O)(=O)c1ccc3c(c1)CCCC3)C2`: the “Percent Effect” value is given as -15.49%. For `CSCCC(O)C(=O)N(C)Cc1cnn(-c2ccc(F)cc2)c1` (configuration not stated) the value was 17.62%; for `Cc1n[nH]c(C)c1CCC(=O)NCC1CCCN(C2CCCC2)C1` (configuration not stated), 80.33%. The same measure for `CC(C)(C)C(=O)NCCc1ccn(-c2ccccc2)n1`: 8.286%; for `Cc1ccoc1C(=O)N1C[C@H]2CCC[C@@]2(COCc2ccncc2)C1.O=C(O)C(F)(F)F`: 6.221%. The same measure for `CC(C)(C)OC(=O)N1CCC[C@H](NCc2cc[nH]c2)C1`: -5.919%. Regarding `CN(CCc1ccccc1)c1cnn(CC(=O)N2CCSCC2)c(=O)c1`, the “Percent Effect” value was -7.275%.

For the compound `CC(C)C(C(=O)N1CCCN(c2cccnn2)CC1)n1cncn1` (configuration not stated), the “Percent Effect” value stood at 101.3%. In the case of `O=C1CCC2(CCCN(C(=O)c3ncc[nH]3)C2)CN1CCc1c[nH]cn1` (configuration not stated), the “Percent Effect” value is 2.094%. For `CN(CCNC(=O)Nc1ccn(C)n1)Cc1ccc(F)cc1` the value was 87.45%; for `Cc1cc(C(=O)N2CCc3nnc(N)cc3C2)c(C)n1-c1cccnc1`, -7.22%; for `Cc1cc(C2CCCN(CCNS(=O)(=O)c3ccccc3)C2)n[nH]1` (configuration not stated), 94.49%. As to `CC(C)c1nn(C)c(N2CCOCC2)c1CNCCS(C)(=O)=O`, the “Percent Effect” value came to -4.469%. For `CC(CN1CCOCC1)NC(=O)c1cccc2cn[nH]c12` (configuration not stated) the value was 6.229%; for `COc1cccc(COCC(=O)NC(C(N)=O)c2ccccc2F)c1` (configuration not stated), 9.878%. For `Cc1ccccc1C(=O)N1CCOC2(CNCCOC2)C1` (configuration not stated) the value was -17.32%; for `FC(F)(F)Cc1noc(CN2CCCC2c2noc(C3CC3)n2)n1` (configuration not stated), 0.1706%; for `O=C(C1CC(=O)N(c2n[nH]c3cc(Br)ccc23)C1)N1CCCC1` (configuration not stated), 93.67%.

For the compound `Cc1cnn(CC2CN(Cc3cccnc3)CCO2)c1` (configuration not stated), the “Percent Effect” value is 94.04%. With `COc1ccc(F)cc1S(=O)(=O)N1CCC(OC)CC1`, the “Percent Effect” value is on record as 11.35%.

For the compound `CC(C)NC(=O)c1nnn(-c2cccc(C(F)(F)F)c2)c1C1CC1`, the “Percent Effect” value worked out at 8.497%.

On to `c1csc(-c2nc(CNC3CCc4ncnn4C3)cs2)c1` (configuration not stated), for which the “Percent Effect” value worked out at -10.85%. For `Cc1cccc(N2CC3(CCN(S(=O)(=O)C4CC4)C3)C2)n1.O=C(O)C(F)(F)F` the value was 2.181%; for `O=C1CCC2(CCN(Cc3ccoc3)CC2)N1OCc1ccccc1F`, -6.682%; for `CCO[C@@H]1CO[C@@]2(CCCN(C(=O)c3ccc(OC)c(F)c3)C2)C1`, -6.158%.

Turning to `Cc1ccc(Oc2ncccc2CNC2Cc3ccccc3C2)cn1`, the “Percent Effect” value is reported as 12.49%. With `CN1CC2(CCN(Cc3cccnc3)CC2)c2cc(F)ccc21`, the “Percent Effect” value was determined as 3.699%. For `CS(=O)(=O)N1CCC2(CC1)CC(NCC1CC1)c1ccccc12.O=C(O)C(F)(F)F` (configuration not stated) the value was 107.6%.

Turning to `CSCC(C)(O)CNC(=O)Nc1ccc(C)cc1Br` (configuration not stated), the “Percent Effect” value is reported as 7.748%. The same measure for `Fc1ccccc1CC1CCN(Cc2nccs2)CC1`: 9.425%; for `CNC(=O)c1ccc(C(=O)N2CCCC(n3ccnc3)C2)cn1` (configuration not stated): 118%; for `OCCO[C@H]1C[C@@H](O)C12CCN(Cc1nc(C(F)(F)F)no1)CC2`: 99.64%. For `COc1ccc(CNC(=O)N2CCN(C)[C@@H]3CS(=O)(=O)C[C@@H]32)cc1` the value was 5.272%; for `CSC(C)(C)CNC(=O)NCC[S+]([O-])c1ccccc1F` (configuration not stated), 3.709%; for `CCc1cc(C(=O)N2CCCC(Cc3ccc(NC)nn3)C2)on1` (configuration not stated), 109.6%. The same measure for `Cc1ncc(CN(C)c2nc3c(cnn3C(C)(C)C)c(=O)[nH]2)s1`: 5.937%.

Take `COCCCC(=O)N(C)c1ccc(F)c(Cl)c1`: the “Percent Effect” value stood at -0.2217%. The same measure for `Cc1nn(C)c(C)c1C(=O)N1CCN(c2ccncc2Cl)CC1`: 86.38%; for `CCC(=O)NCC(=O)NCC1(c2c(F)cccc2F)CCCC1`: -0.7519%. The same measure for `CC(=O)N1CCN(CC(N)=O)CC(COc2ccccc2)C1` (configuration not stated): 106.5%; for `Cn1c(SCC(O)COCc2ccccc2Cl)nnc1C1CC1` (configuration not stated): -19.68%; for `O=C(O)C(F)(F)F.O=C(O)C(F)(F)F.c1cnc(N2CC[C@@H]3O[C@@H](COCc4cccnc4)CC[C@@H]32)nc1`: -9.534%. In the case of `CCCn1ncc(C(=O)N(C)Cc2cc(C3CC3)[nH]n2)c1C`, the “Percent Effect” value came out at 103.9%.
